The source of these data is PubChem BioAssay (NCATS).

Results filed as inconclusive are left out. Activity calls are given as the source filed them. Unless noted, calls come from the whole dose curve; as a rule, active = well fitted curve in the direction sought with a large enough effect; inconclusive = small, poorly fitted or top-dose-only effect, or another doubt; inactive = no such curve, though single readings can be large; an effect the other way counts as inactive or inconclusive.

The target in assay [1] is Thyrotropin-releasing hormone receptor (Homo sapiens) (UniProt P34981). Kind of assay: qHTS for Small Molecule Agonists and Allosteric Enhancers of Human TRH Receptor: Validation Screen for Agonists (AID 493127;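 active = calcium activation more than 3 SD above the typical response in the agonist read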;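 note: intracellular calcium rise by fluo-8 fluorescence before TRH EC20 addition; 0% is about no effect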). Particulars: TRH receptor agonist cell assay; at 2 µM; stronger effect = higher value. The method, boiled down: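 Gq-coupled calcium mobilization in TRHR cells after compound addition, monitored kinetically with fluo-8 dye on an FDSS reader.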
Chain of Thyrotropin-releasing hormone receptor (Homo sapiens) (P34981 whole entry, looked up): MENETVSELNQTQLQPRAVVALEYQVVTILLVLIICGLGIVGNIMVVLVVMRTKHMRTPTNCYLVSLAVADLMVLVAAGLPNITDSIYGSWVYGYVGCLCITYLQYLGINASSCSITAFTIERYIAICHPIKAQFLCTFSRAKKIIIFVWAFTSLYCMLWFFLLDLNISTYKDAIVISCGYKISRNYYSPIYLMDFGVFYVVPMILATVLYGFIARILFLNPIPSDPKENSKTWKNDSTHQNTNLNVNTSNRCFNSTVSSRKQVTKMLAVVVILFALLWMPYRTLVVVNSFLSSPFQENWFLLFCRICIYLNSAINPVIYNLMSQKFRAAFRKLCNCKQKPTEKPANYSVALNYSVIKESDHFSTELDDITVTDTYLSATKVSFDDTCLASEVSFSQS
On the technique in general: Quantitative high-throughput screening tests each substance at several concentrations.

For assay [2], the target named is Galactokinase (Homo sapiens) (UniProt P51570). Kind of assay: qHTS Validation Assay for Inhibitors of Human Galactokinase (GALK) (AID 493189). Note: 0% is about no effect. Particulars: purified human GALK enzyme activity, qHTS 7-point titration; series mostly up to 57.5 µM. A digest of the protocol:
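Enzyme activity is inferred from ATP consumption: human GALK phosphorylates galactose (100 uM) using 35 uM ATP for 1 h at room temperature, and luciferase-based Kinase-Glo Plus reports unconsumed ATP.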

Assay [3] in a line: Validation screen for small molecules that induce DNA re-replication in SW480 colon adenocarcinoma cells (AID 504364). Note: 0% is about no effect. Particulars: DNA re-replication phenotype (high-content imaging); series mostly up to 46.1 µM. The method, boiled down:
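Cells are treated 48 hr with test compound, stained 40 min with Hoechst at 37 C, and scanned for nuclear fluorescence; compounds inducing re-replication increase nuclei with elevated intensity.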

The nature of assay [4]: Validation screen for small molecules that induce genotoxicity in human embryonic kidney (HEK293T) cells expressing luciferase-tagged ELG1 (AID 493106). Note: 0% is about no effect. Particulars: luminescence; series mostly up to 46.1 µM. The method, boiled down: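 Reporter-gene quantitative HTS in HEK293T cells carrying luciferase-tagged ELG1, whose level climbs under genotoxic stress. Compound exposure lasts 16 hr at 37 °C before luciferase detection.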

The target of assay [5] is ATPase family AAA domain-containing protein 5 (Homo sapiens) (UniProt Q96QE3). Kind of assay: Validation screen for small molecules that inhibit ELG1-dependent DNA repair in human embryonic kidney (HEK293T) cells expressing luciferase-tagged ELG1 (AID 493107). Note: nearly all actives have a fitted effect of over 70% in size. Note: potency is the fitted concentration of half-maximal effect. The following applies: HEK293T ELG1-luciferase level, luminescence, 5-fluorouridine co-treatment, 16 h; series mostly up to 46.1 µM. A digest of the protocol:
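Quantitative HTS in HEK293T cells carrying luciferase-tagged ELG1, stimulated with 5-fluorouridine alongside compound for 16 hr. Loss of luciferase signal marks inhibition of ELG1 response.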

Assay [6] in a line: Nrf2 qHTS screen for inhibitors: Validation (AID 493153; active = well fitted inhibition curve with a large enough effect in the main read-out, with a control signal flat, not every such curve was filed as active). Particulars: A549 ARE-Fluc reporter, 18-24 h; viability change: measured here: cytotoxicity max response; luciferase luminescence, at 46.1 µM (top of the series). The method, boiled down: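 Dose-response validation uses reporter A549 cells with firefly luciferase under an antioxidant response element. Compounds stay on cells 18-24 h at 37°C, and luminescence indicates Nrf2-driven transcription.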

Assay [7] addresses Peptidyl-prolyl cis-trans isomerase NIMA-interacting 1 (Homo sapiens) (UniProt Q13526). Kind of assay: qHTS Validation Assay to Find Inhibitors of Pin1 (AID 504536; active = well fitted inhibition curve with a large enough effect in the polarisation, with a control signal flat, not every such curve was filed as active; the % refers to the polarisation;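 note: 0% = full Pin1 enzyme wells and -100% = no-enzyme wells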). The following applies: Pin1 fluorescence polarization peptide binding assay; series mostly up to 57.5 µM. The method, boiled down:
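Fluorescence polarization competition: compounds (titration) displace HiFluor-488-labeled Pin1-1b peptide from Pin1 (0.3 uM final) in pH 7.5 HEPES buffer with DTT, 10 min at room temperature; %Activity normalized to no-enzyme wells, curves fitted.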

Assay [8] deals with Phosphoglycerate kinase, glycosomal (Trypanosoma brucei brucei) (UniProt P07378). Kind of assay: qHTS Validation Assay to Find Inhibitors of Phosphoglycerate Kinase (AID 504547).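 Note: control wells lack PGK and mark full inhibition.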 Particulars: enzymatic PGK inhibition, coupled luminescence read-out; series mostly up to 57.5 µM. The method, boiled down: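 Substrate/PGK mix plus compound; reaction started with GAPDH (100nM final) to form 1,3-BPG; 60 min RT; Kinase-Glo Plus 10 min; luminescence. TEA 100mM pH 7.6, MgCl2 5mM, Tween-20 0.01%.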
Chain of Phosphoglycerate kinase, glycosomal (Trypanosoma brucei brucei) (P07378 whole entry, looked up): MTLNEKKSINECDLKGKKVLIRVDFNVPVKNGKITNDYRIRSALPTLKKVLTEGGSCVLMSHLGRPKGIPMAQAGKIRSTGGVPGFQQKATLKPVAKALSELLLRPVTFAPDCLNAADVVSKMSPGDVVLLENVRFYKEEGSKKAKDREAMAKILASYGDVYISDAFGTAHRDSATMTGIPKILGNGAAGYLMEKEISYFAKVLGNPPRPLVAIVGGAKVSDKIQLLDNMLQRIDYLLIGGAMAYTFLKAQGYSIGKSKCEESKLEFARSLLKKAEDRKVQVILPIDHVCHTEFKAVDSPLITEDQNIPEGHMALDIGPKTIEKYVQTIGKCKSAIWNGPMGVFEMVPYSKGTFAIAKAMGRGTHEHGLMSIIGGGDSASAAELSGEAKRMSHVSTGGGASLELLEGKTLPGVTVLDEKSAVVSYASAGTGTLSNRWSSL

In assay [9] the target is phosphoglycerate mutase (Leishmania major) (UniProt Q4Q090). Nature of the assay: qHTS Validation Assay to Find Inhibitors of Phosphoglycerate Mutase (AID 504548). Note: % is set by controls: 0 for no effect and ±100 for the full control effect. Particulars: biochemical enzyme activity; series mostly up to 57.5 µM. An excerpt: NIH Molecular Libraries Probe Production Network [MLPCN]
Chain of phosphoglycerate mutase (Leishmania major) (Q4Q090 1-553): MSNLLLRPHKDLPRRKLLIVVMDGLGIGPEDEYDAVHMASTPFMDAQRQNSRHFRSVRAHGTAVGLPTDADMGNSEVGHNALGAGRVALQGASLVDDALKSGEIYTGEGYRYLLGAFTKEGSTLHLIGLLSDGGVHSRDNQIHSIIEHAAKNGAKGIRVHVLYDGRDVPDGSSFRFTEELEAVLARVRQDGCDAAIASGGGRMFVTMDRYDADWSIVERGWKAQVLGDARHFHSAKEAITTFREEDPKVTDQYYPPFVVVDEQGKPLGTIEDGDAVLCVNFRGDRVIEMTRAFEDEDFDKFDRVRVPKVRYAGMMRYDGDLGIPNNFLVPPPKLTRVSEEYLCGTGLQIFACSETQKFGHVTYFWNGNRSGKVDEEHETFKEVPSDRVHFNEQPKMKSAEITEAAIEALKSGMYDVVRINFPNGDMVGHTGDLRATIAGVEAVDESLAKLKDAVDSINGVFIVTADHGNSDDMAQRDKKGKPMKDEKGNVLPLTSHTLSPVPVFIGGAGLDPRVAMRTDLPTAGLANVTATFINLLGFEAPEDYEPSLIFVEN
NIH Chemical Genomics Center [NCGC]
PI Name: Malcolm Walkinshaw, University of Edinburgh
Several species of the Trypanosomatidae family of parasitic protozoans cause a spectrum of diseases throughout the tropical and subtropical world. Sleeping sickness, caused by two subspecies of Trypanosoma brucei, is endemic to areas of sub-Saharan Africa, while Chagas disease, a manifestation of Trypanosoma cruzi infection, is prevalent throughout Central and South America. In addition, many species of Leishmania are responsible for a range of cutaneous and visceral diseases, causing ulcers, destructive lesions and kalaazar, a lethal infection of the viscera. Collectively, these organisms infect 30 million people worldwide (~500 million live in endemic areas), and account for ~130,000 deaths annually. Given their debilitating and prevalent nature, trypanosomatid parasites impose a heavy medical, economic and social burden on entire populations, primarily in the developing world. The problem is further exacerbated by the fact that existing treatments have progressed little in the past 50 years, and current drugs show high toxicity and poor efficacy.
Blood-stream stages of T. brucei are entirely dependent on glycolysis as a source of ATP, and the tricarboxylic acid cycle and oxidative phosphorylation are both repressed. Glycolysis in axenically cultured T. cruzi, representing the intracellular pathogenic stage, is also essential for these parasites. […] Previous studies have shown that the glycolytic enzyme, phosphoglycerate mutase (PGAM), is a viable target for drugs to kill these parasites. […] Furthermore, the cobalt centers present within PGAM are only found in trypanosomatid and plant PGAMs, and are known to be required for activity, thereby providing an additional target. Moreover, trypanosomatid PGAMs are completely different from the enzyme that performs the same function in humans: the parasite and host enzymes share no structural or even mechanistic features; specificity is therefore unlikely to be an issue.
NCGC Assay Protocol Summary:
Briefly, 3ul of substrate buffer (all columns) are dispensed into Greiner white solid bottom 1536-well assay plates. Compounds are then transferred via Kalypsys pin tool equipped with 1536-pin array (10nl slotted pins, V&P Scientific, San Diego, CA). Following addition of compound, 1ul of Lm PGAM (1.25nM final concentration, columns […]) is added to initiate the reaction; columns 3-4 receive only TEA buffer as negative controls. […] Kinase-GloPlus reagent is added (2ul) and plates incubated for 10 minutes, before being transferred to a ViewLux high-throughput CCD imager (PerkinElmer) wherein single end-point measurements of luminescence are acquired using a clear filter. […]

The nature of assay [10]: qHTS for Inhibitors of Cell Surface uPA Generation: Validation Assay (AID 493164).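 Note: RAW 264.7 macrophage cells exposed to compound for 18 h; 0% is about no effect.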 The following applies: mouse cells, plasminogen activation; series mostly up to 38.3 µM. The method, boiled down:
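RAW 264.7, 4000 cells/well, o/n plating; cpd 7-pt 1:5 dilution 2.45 nM–38.3 uM final; 18 h, 37 C/5% CO2; ATP-Lite, 5 s luminescence exposure.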

Chain of Peptidyl-prolyl cis-trans isomerase NIMA-interacting 1 (Homo sapiens) (Q13526 whole entry, looked up): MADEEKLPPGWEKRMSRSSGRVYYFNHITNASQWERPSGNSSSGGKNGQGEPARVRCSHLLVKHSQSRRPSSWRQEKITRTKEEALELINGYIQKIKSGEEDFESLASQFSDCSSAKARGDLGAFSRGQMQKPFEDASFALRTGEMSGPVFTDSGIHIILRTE
Chain of ATPase family AAA domain-containing protein 5 (Homo sapiens) (Q96QE3 whole entry, looked up, the tested form may be a part): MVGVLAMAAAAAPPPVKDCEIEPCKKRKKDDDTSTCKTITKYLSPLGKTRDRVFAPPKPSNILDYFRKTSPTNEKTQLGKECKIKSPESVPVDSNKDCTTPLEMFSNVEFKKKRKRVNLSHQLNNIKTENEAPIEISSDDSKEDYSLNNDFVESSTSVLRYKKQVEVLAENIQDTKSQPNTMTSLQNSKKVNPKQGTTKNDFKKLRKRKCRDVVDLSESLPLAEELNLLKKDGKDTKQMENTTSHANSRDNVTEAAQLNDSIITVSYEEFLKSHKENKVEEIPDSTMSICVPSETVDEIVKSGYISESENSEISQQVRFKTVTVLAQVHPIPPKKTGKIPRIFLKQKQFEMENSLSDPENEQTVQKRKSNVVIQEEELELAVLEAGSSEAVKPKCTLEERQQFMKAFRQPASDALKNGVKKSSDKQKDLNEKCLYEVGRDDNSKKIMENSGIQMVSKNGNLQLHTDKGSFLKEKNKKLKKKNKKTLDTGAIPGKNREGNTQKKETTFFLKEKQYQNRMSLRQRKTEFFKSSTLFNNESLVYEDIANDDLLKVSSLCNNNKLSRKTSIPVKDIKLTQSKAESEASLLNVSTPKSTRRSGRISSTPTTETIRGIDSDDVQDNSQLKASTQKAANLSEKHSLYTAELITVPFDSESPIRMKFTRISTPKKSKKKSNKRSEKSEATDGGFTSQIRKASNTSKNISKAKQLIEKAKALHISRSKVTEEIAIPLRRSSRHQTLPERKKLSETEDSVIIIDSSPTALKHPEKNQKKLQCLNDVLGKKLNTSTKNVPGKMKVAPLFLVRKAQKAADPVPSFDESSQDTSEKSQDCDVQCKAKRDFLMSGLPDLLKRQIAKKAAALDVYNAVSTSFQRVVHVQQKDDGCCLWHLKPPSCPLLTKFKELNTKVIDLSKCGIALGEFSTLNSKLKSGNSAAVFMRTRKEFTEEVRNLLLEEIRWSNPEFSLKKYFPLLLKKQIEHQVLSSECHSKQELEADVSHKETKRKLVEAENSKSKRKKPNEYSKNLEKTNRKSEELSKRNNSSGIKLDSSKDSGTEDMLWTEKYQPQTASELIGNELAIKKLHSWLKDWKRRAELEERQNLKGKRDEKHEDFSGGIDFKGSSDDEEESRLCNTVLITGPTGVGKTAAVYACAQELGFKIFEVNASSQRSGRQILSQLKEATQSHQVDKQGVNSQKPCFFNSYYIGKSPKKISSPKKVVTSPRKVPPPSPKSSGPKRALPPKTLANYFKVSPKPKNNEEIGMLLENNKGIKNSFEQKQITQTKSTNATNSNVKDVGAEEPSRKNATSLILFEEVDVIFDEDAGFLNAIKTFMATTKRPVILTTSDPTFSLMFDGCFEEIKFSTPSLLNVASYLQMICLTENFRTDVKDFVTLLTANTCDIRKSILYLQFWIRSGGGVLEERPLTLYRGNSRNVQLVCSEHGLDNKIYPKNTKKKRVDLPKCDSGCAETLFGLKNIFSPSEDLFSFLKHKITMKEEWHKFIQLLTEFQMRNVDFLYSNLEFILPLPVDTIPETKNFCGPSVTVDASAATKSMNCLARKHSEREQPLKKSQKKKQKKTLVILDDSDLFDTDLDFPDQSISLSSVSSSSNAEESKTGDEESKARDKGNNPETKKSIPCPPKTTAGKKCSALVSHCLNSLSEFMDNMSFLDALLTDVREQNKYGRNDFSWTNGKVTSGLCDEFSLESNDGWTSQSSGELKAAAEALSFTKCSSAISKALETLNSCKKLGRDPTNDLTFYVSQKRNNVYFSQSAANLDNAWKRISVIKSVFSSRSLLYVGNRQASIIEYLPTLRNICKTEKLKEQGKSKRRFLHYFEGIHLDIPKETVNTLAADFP
Chain of Galactokinase (Homo sapiens) (P51570 whole entry, looked up): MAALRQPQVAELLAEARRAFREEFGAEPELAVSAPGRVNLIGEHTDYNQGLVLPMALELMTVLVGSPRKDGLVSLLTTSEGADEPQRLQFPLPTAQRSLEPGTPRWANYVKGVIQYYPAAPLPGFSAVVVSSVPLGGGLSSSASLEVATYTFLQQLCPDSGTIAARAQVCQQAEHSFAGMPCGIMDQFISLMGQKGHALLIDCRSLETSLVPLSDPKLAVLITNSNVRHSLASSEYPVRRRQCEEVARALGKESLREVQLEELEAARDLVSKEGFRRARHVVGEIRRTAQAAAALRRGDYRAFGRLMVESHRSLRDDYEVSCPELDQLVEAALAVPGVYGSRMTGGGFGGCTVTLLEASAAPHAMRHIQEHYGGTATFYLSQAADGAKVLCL

Regarding `c1ccc2nc(N3CCNCC3)ccc2c1`, the activation in assay [1] is -0.562% (inactive). The compound was classed as inactive in assay [2] and in [3].

With `COc1ccc(C(=O)N2CCCC2=O)cc1`, the result in assay [4], in [6], in assay [2], in assay [3], in [7] and in [8] was inactive. Moreover, the compound was classed as inactive in assay [9]. The Potency result in assay [5] is “inactive”. Also, in [1], the activation is 0.812% (inactive). The viability change in assay [6] was -4.73%.

For the compound `O=C(O)c1nn(Cc2ccc(Cl)cc2Cl)c2ccccc12`, the compound was classed as inactive in assay [4], in assay [10], in assay [2], in [3], in assay [7] and in assay [8]. In [9], the outcome was inactive. For the same compound, the Potency entry in assay [5] is “inactive”. Also, the activation in [1] was 0.438% (inactive).

As to `CCCCCCCCC(=O)NCc1ccc(O)c(OC)c1`, the compound was classed as inactive in assay [2] and in assay [3].

For `COC(=O)C1=C(C)NC(C)=C(C(=O)OC)C1c1ccccc1[N+](=O)[O-]`, in [5], the Potency was 18.3 µM (active).

As for `COC(=O)C1=CCCN(C)C1`, the result in [4], in assay [6], in assay [10], in assay [2], in assay [3] and in assay [7] was inactive. Further, the outcome in assay [8] and in [9] was inactive. In addition, the Potency entry in assay [5] was “inactive”. The viability change in assay [6] is -1.14%.

In the case of `NC(=O)CN1CCCC1=O`, the compound was called inactive in assay [4], in [6], in assay [10], in assay [2], in assay [3] and in assay [7]. Also, the outcome in [8] and in assay [9] was inactive. Further, in assay [5], the Potency entry was “inactive”. Also, the activation in assay [1] was -0.312% (inactive). Also, the viability change in assay [6] is -6.84%.

Take `CC[C@H]1CN2CCc3cc(OC)c(OC)cc3[C@@H]2C[C@@H]1C[C@H]1NCCc2cc(OC)c(OC)cc21`: in [4], the outcome was inactive. Also, the Potency in assay [5] is 0.259 µM (active).

Consider `CC(N)C(=O)OC(C)(C)Cc1ccc(Cl)cc1` (stereo not given), for which the call in [2] and in assay [3] was inactive.
